# Most compounds without a hit are left out; they make up all but 6.2% or so of the library.
# KB-3-1 cytotox: kills parental KB-3-1 adenocarcinoma cells; Potency, µM (series often up to 46.1 µM), most hits filed as cytotoxic; KB-3-1 viability, CellTiter-Glo ATP luminescence, 72 h; AID 1347075; 400,000 tested, 1.4% active; further: on the % scale 0 is the no-effect control and ±100 the full control effect; nearly all actives have a fitted effect of over 60% in size
#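 Cytotoxicity measured as CellTiter-Glo luminescence after 72 h at 37 C. Compound titrations were pinned onto drug-naive KB-3-1 parental adenocarcinoma cells grown in DMEM with 10% FBS, and normalized data fitted to concentration-response curves.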
# ATXN viability: reduces viability in counter-screen for ATXN expression inhibitors | S2 cells (HEK-293 line with an ATXN2-luciferase reporter) viability, CellTiter-Fluor protease fluorescence, 24 h | Potency, µM (titrated, usually from 56.7 µM), actives largely listed as cytotoxic | 400,000 tested, 0.49% active | AID 651635; further: nearly all actives have a fitted effect of over 40% in size
# HT1080 IDH1KD tx: toxicity to HT-1080 IDH1 knockdown cells (counter line). AID 686971. Potency, µM (doses to about 46.1 µM), without a hit: at the highest dose activity, negative = toxicity, actives largely listed as cytotoxic. 360,000 tested, 2% active. HT-1080 IDH1 knockdown viability, ATP luminescence, 48 h;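 further: 0% = DMSO wells and -100% = cell-free medium wells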
#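 Knockdown cells (IDH1KD HT-1080) received compounds 2 h after plating at 750 cells/well and were kept 48 h at 37 °C in 5% FBS RPMI. A CellTiter-Glo luminescence read gave % activity for curve fitting.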
# HT1080NT lethal: kills 2HG-producing HT-1080-NT fibrosarcoma cells | HT-1080-NT fibrosarcoma viability, CellTiter-Glo ATP luminescence, 48 h | Potency, µM (doses to about 46.1 µM), for inactives: at the highest dose activity, negative = less viability, usual class: cytotoxic | 360,000 tested, 1.6% active;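 further: NT is the 2HG producing partner of a matched IDH1 knockdown line; 0% = DMSO-treated cells and -100% = media-only wells without cells; nearly all actives have a fitted effect of over 55% in size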
#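 A 48-hour cytotoxicity screen used HT-1080-NT cells plated 2 hours before compound delivery. ATP-based CellTiter-Glo luminescence measured viability, normalized to DMSO and no-cell controls.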
# ATXN2 expr inh: reduces ATXN2 reporter expression in HEK-293 cells; HEK-293 ATXN2-luciferase reporter, luminescence, 24 h; Potency, µM (doses to about 57 µM), inactives show at the highest dose activity change, negative = inhibition, usual class: inhibitors; 360,000 tested, 0.72% active; further: on the % scale 0 is the no-effect control and ±100 the full control effect; nearly all actives have a fitted effect of over 55% in size
#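 ATXN2-luciferase reporter cells (luciferase flanked by upstream and downstream ATXN2 gene portions) were treated 24 h at 37 °C with compounds at up to 57 uM. SteadyGlo luminescence gave expression; GF-AFC fluorescence gave viability.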
# KB-V1 cytotox: kills drug-selected multidrug resistant KB-V1 cells; 400,000 tested, 3.4% active; KB-V1 MDR cells viability, CellTiter-Glo, 72 h; Potency, µM (doses to about 46.1 µM), hits mostly cytotoxic; further: on the % scale 0 is the no-effect control and ±100 the full control effect; nearly all actives have a fitted effect of over 60% in size
#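 In this primary screen, KB-V1 cells overexpressing P-gp are incubated with library compounds (lowest to highest concentration) for 72 h at 37 degrees C before a luminescent ATP viability read.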
# Active calls of the source: *; i = inactive; ? = inconclusive; · = no result given; [ ] = dose if it differs, or a comment. The call rests on the fitted dose curve; in most records, active means well fitted curve in the direction sought with a large enough effect; inconclusive means small, poorly fitted or top-dose-only effect, or another doubt; inactive means no such curve, though single readings can be large; an effect the other way counts as inactive or inconclusive. Potency means the concentration at half of the fitted maximal effect.
SMILES,KB-3-1 cytotox,ATXN viability,HT1080 IDH1KD tx,HT1080NT lethal,ATXN2 expr inh,KB-V1 cytotox
CC(C)C[C@H](CN)CC(=O)O,·,·,·,·,-4%,·
CC(C(O)c1ccccc1)N(C)C/C=C/c1ccccc1 (stereo not given),·,i,·,·,-20%,·
C(#CCN1CCOCC1)COC/C=C/c1ccccc1,i,i,2%,-4%,14%,21µM*
CCOc1ccc(-c2cc(C)[n+](CCc3ccc(OC)c(OC)c3)c(-c3ccc(OCC)cc3)c2)cc1,5.8µM*,?,16µM*,21µM*,?,i
C[C@H]1CCC/C=C/[C@@H]2C[C@H](O)C[C@H]2[C@H](O)/C=C/C(=O)O1,0.065µM*,i,0.0065µM*,0.41µM*,?,0.58µM*
CCN(CC)c1ccc2c(cc1=O)[C@@H](NC)CCc1cc(OC)c(OC)c(OC)c1-2,0.92µM*,?,?,1.3µM*,-15%,6.5µM*
O=C(Nc1c(Cl)cccc1Cl)Oc1cccc2cccnc12,?,·,3.7µM*,6.5µM*,?,?
C=C1C(=O)O[C@@H]2C[C@@H](C)[C@@H]3C=CC(=O)[C@@]3(C)[C@@H](O)[C@H]12,?,·,0.58µM*,1.5µM*,1.8µM*,i
C=C[C@]12CN(C)[C@H]3C1[C@@]1(C(=O)Nc4ccccc41)[C@H]1C[C@H]2[C@H]3CO1,·,i,·,·,·,·
CC12CC[C@H]3[C@@H](CCC4(O)C[C@H](O)CCC34/C=N/NC(=O)c3ccc(O)cc3)C1(O)CCC2C1=CC(=O)OC1 (stereo not given in full),i,i,6%,0%,19%,i
Cc1ccc(-n2c(C)cc(/C=N/NC(=O)c3ccc(CN4CCOCC4)cc3)c2C)cc1,i,i,?,-15%,-20%,16µM*
CCOC(=O)C(NC(=O)C(Cc1ccc(N(CCCl)CCCl)cc1)NC(C)=O)C(C)C (stereo not given),i,i,1%,20%,-3%,i
O=C(O)c1cccc2c1NC(C(=O)O)C1CC(Sc3ccccc3[N+](=O)[O-])C(Cl)C21 (stereo not given),i,?,0%,2%,9%,i
Cc1ccccc1C1CC(=O)Nc2ccc3ccccc3c21 (stereo not given),?,?,·,·,-21%,?
COc1ccc(-c2nc3ccccc3c(=O)n2-c2cccnc2)cc1,i,i,10%,6%,-4%,13µM*
O=C(CC1CCCCC1)N1CCC(c2nc(-c3ccc(S(=O)(=O)N4CCCC4)cc3)no2)CC1,i,?,2%,4%,?,15µM*
Oc1ccc2c3c1O[C@H]1[C@@H](O)C=C[C@H]4[C@H](C2)NCC[C@@]341,·,i,·,·,·,·
Cc1c(C=O)c2ccccc2n1Cc1ccc([N+](=O)[O-])cc1,i,i,-24%,-16%,-12%,10µM*
Cc1c(C(=O)c2cccc3ccccc23)c2cccc3c2n1[C@H](CN1CCOCC1)CO3,?,?,9.2µM*,15µM*,?,?
O=C(Nc1ccc(F)c(Cl)c1)N(Cc1ccc2c(c1)OCO2)C1CCN(Cc2ccccc2)CC1,i,?,·,·,?,i
CC12CC[C@H]3[C@@H](CCC4(O)C[C@H](O)CCC34/C=N/NC(=O)c3ccccc3F)C1(O)CCC2C1=CC(=O)OC1 (stereo not given in full),18µM*,?,?,-12%,?,i
CCOc1ccc(-c2cc(C)[n+](CCO)c(-c3ccc(OCC)cc3)c2)cc1,i,i,?,?,21%[11.3 µM],i
O=C1NC(=O)C(=Cc2ccccc2OCCOc2ccc([N+](=O)[O-])cc2)C(=O)N1,i,i,18µM*,?,20%,i
Cc1ccc(OCC(=O)Nc2ccc(Cl)cc2C(=O)c2ccccc2)cc1,i,i,7%,16%,0%,?
